From article PMC7862700, “An all-to-all approach to the identification of sequence-specific readers for epigenetic DNA modifications on cytosine”

What follows are sequences tested against T1, ELF5 (Homo sapiens, UniProt Q9UKW6-2 1-255) (assay: DAPPL (digital affinity profiling via proximity ligation, sequencing); 10 mM Tris-HCl pH 7.5, 50 mM NaCl, 1 mM DTT, 4% glycerol, room temperature, 30 min; GST-TFs on glutathione beads, 16-mer random dsDNA library, 0.1% formaldehyde crosslink after washing; high values mean tight binding). Conditions: protein: recombinant; tags: N-terminal GST; dsDNA, one strand shown.
T1 sequence: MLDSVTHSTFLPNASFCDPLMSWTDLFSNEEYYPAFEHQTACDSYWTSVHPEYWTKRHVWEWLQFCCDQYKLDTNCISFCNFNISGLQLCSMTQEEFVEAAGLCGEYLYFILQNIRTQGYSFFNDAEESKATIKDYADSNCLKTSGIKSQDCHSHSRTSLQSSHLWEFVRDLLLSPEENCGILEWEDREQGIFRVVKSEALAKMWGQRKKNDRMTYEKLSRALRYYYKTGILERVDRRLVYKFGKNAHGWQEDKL
How it was run: (§1)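 In yeast, human transcription factors were expressed with a GST fusion, then pulled down on glutathione beads and given DNA barcodes. Pooled with a tag-only sample, they were exposed to 200 nmole of a 16-mer random double-stranded DNA library (Tris/NaCl/DTT/glycerol buffer, room temperature, 30 min), washed, crosslinked with 0.1% formaldehyde, proximity-ligated using BsaI/T4 ligase for 1 h at 37 °C, PCR-amplified and read on an Illumina NextSeq500. Each hexamer's frequency of reads for a factor, divided by the matching frequency for the tag-only sample, gives the binding signal.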

Sequence | binding signal
TGTACC | 1.27 fold enrichment (6-mer frequency, TF over GST control)
ATCCAA | 1.11 fold enrichment (6-mer frequency, TF over GST control)
TGAATG | 1.21 fold enrichment (6-mer frequency, TF over GST control)
GGTTTA | 1.08 fold enrichment (6-mer frequency, TF over GST control)
AGGAAA | 2.19 fold enrichment (6-mer frequency, TF over GST control)
CCGACA | 1.25 fold enrichment (6-mer frequency, TF over GST control)
AGTTAA | 1.03 fold enrichment (6-mer frequency, TF over GST control)
CTGAAG | 1.06 fold enrichment (6-mer frequency, TF over GST control)
AGGTTT | 1.04 fold enrichment (6-mer frequency, TF over GST control)
TTATTA | 1.13 fold enrichment (6-mer frequency, TF over GST control)
TAGTAA | 1.04 fold enrichment (6-mer frequency, TF over GST control)
TACTGG | 1.04 fold enrichment (6-mer frequency, TF over GST control)
TTTGAG | 1.03 fold enrichment (6-mer frequency, TF over GST control)
GTTAAT | 1.1 fold enrichment (6-mer frequency, TF over GST control)
TGTACG | 1.14 fold enrichment (6-mer frequency, TF over GST control)
AACTTG | 1.06 fold enrichment (6-mer frequency, TF over GST control)
TCCCAG | 1.12 fold enrichment (6-mer frequency, TF over GST control)
CGATAT | 1.06 fold enrichment (6-mer frequency, TF over GST control)

Sequence | binding signal
TAAGGT | 1.05 fold enrichment (6-mer frequency, TF over GST control)
AAAAGT | 1.08 fold enrichment (6-mer frequency, TF over GST control)
GTTAAG | 1.07 fold enrichment (6-mer frequency, TF over GST control)
TAGAAT | 1.08 fold enrichment (6-mer frequency, TF over GST control)
GCGTTC | 1.03 fold enrichment (6-mer frequency, TF over GST control)
CTGCCA | 1.2 fold enrichment (6-mer frequency, TF over GST control)
CCCCGA | 1.13 fold enrichment (6-mer frequency, TF over GST control)
GCACTC | 1.27 fold enrichment (6-mer frequency, TF over GST control)
AAACTG | 1.1 fold enrichment (6-mer frequency, TF over GST control)
TAGTCC | 1.06 fold enrichment (6-mer frequency, TF over GST control)
TGATAT | 1.09 fold enrichment (6-mer frequency, TF over GST control)
TCGCAC | 1.06 fold enrichment (6-mer frequency, TF over GST control)
GAAACT | 1.28 fold enrichment (6-mer frequency, TF over GST control)
GGAATT | 1.28 fold enrichment (6-mer frequency, TF over GST control)
TTCGGC | 1.01 fold enrichment (6-mer frequency, TF over GST control)
TCTGGG | 1.08 fold enrichment (6-mer frequency, TF over GST control)
AGTAAT | 1.2 fold enrichment (6-mer frequency, TF over GST control)

Each sequence was assayed against T2, ETV3 (Homo sapiens, UniProt P41162-2 1-143) in the same assay as above. Conditions: protein: recombinant; tags: N-terminal GST; dsDNA, one strand shown.
T2 sequence: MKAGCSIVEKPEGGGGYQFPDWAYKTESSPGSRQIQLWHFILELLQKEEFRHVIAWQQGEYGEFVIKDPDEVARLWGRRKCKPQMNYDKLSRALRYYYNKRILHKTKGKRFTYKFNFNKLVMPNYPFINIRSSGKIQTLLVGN
How it was run: as §1

Sequence | binding signal
GTTAAA | 1.04 fold enrichment (6-mer frequency, TF over GST control)
TGTACC | 1.35 fold enrichment (6-mer frequency, TF over GST control)
ATCCAA | 1.11 fold enrichment (6-mer frequency, TF over GST control)
TGAATG | 1.2 fold enrichment (6-mer frequency, TF over GST control)
GGTTTA | 1.1 fold enrichment (6-mer frequency, TF over GST control)
GTTCGA | 1.06 fold enrichment (6-mer frequency, TF over GST control)
AGGAAA | 1.52 fold enrichment (6-mer frequency, TF over GST control)
CCGACA | 1.24 fold enrichment (6-mer frequency, TF over GST control)
GCCGAT | 1.18 fold enrichment (6-mer frequency, TF over GST control)
TGATCA | 1.05 fold enrichment (6-mer frequency, TF over GST control)
AGTTAA | 1.13 fold enrichment (6-mer frequency, TF over GST control)
CTGAAG | 1.05 fold enrichment (6-mer frequency, TF over GST control)
AGGTTT | 1.11 fold enrichment (6-mer frequency, TF over GST control)
TTATTA | 1.14 fold enrichment (6-mer frequency, TF over GST control)
TAGTAA | 1.06 fold enrichment (6-mer frequency, TF over GST control)
TACTGG | 1.11 fold enrichment (6-mer frequency, TF over GST control)
TTTGAG | 1.22 fold enrichment (6-mer frequency, TF over GST control)
GTTAAT | 1.1 fold enrichment (6-mer frequency, TF over GST control)
TGTACG | 1.1 fold enrichment (6-mer frequency, TF over GST control)
